# Many of the other results were omitted from the sample, so hits are more common in it than they were.
# Vaccinia Venus: qHTS for Stage-Specific Inhibitors of Vaccinia Orthopoxvirus: Venus Reporter Primary qHTS; Potency, µM (doses to about 36.5 µM), inactives show top-dose activity change, negative = inhibition, usual class: inhibitors; Vaccinia virus Venus reporter expression, fluorescence; hit rate 0.46% among 330,000; calls by dose curve; tested in A549 cells; also: potency is read from the fitted curve at half-maximal effect; % is scaled to controls: 0 for no effect and ±100 for the full control effect; nearly all actives have a fitted effect of over 30% in size
# Lassa entry inh: qHTS for Inhibitors of binding or entry into cells for Lassa Virus. AID 540256, 2011. Potency, µM (series often up to 37.9 µM), for inactives: at the highest dose activity change, negative = inhibition, hits mostly inhibitors. Lassa virus pseudotype entry inhibition, cell reporter. hit rate 1.2% among 300,000; calls by dose curve; tested in HEK293 cells; also: potency is read from the fitted curve at half-maximal effect; % is scaled to controls: 0 for no effect and ±100 for the full control effect; nearly all actives have a fitted effect of over 50% in size
# Cycloheximide cs: Cycloheximide Counterscreen for Small Molecule Inhibitors of Shiga Toxin; cell reporter, cycloheximide protein synthesis inhibition counterscreen; max response, %; hit rate 12% among 300,000; in the data active = max response mostly above about 13%, no sharp cut-off; inactive = mostly below about 14%; also: read at 38.3 µM for the half of the compounds with a filed dose; 0% is about no effect
# Marburg entry inh: qHTS for inhibitors of binding or entry into cells for Marburg Virus. AID 540276, 2011. Marburg virus pseudotyped entry inhibition, cell reporter. hit rate 1.8% among 300,000. Potency, µM (titrated, usually from 37.8 µM), for the others: top-dose activity change, negative = inhibition, usual class: inhibitors; calls by dose curve; tested in HEK293 cells; also: potency is read from the fitted curve at half-maximal effect; % is scaled to controls: 0 for no effect and ±100 for the full control effect
# Shiga inhibitor: A qHTS for Small Molecule Inhibitors of Shiga Toxin | Vero cells, Shiga toxin protein synthesis inhibition reporter | inhibition, % at 38.7 µM | hit rate 9.2% among 290,000 | AID 2315, 2010; in the data active = inhibition mostly above about 28%, no sharp cut-off; inactive = mostly below about 43%; also: 0% is about no effect
# VACV mCherry inh: qHTS for Stage-Specific Inhibitors of Vaccinia Orthopoxvirus: mCherry Reporter Primary qHTS | Vaccinia virus mCherry reporter infection, fluorescence | Potency, µM (highest dose often 36.5 µM), inactives show at the top dose activity change, negative = inhibition, most hits filed as inhibitors | hit rate 0.63% among 310,000; calls by dose curve; tested in A549 cells; also: potency is read from the fitted curve at half-maximal effect; % is scaled to controls: 0 for no effect and ±100 for the full control effect; nearly all actives have a fitted effect of over 35% in size
# * marks the source's active call; other numbers are inactive results; i = inactive; ? = inconclusive; / = no result shown; [ ] = dose if it differs, or a comment.
SMILES,Vaccinia Venus,Lassa entry inh,Cycloheximide cs,Marburg entry inh,Shiga inhibitor,VACV mCherry inh
O=C(O)/C=C/c1ccc(S(=O)(=O)Nc2ccc(OCc3ccccc3)cc2)cc1,/,/,-6.4,/,28.1,/
CCOC(=O)c1c(C)[nH]c(C(=O)COC(=O)c2ccccn2)c1C,/,7.7%,37.7*,16.1%,99.6*,/
CC1(c2ccc(OC(F)F)cc2)NC(=O)N(CC(=O)Nc2ccc(Cl)cc2F)C1=O (centres undefined),-10.2%,2.2%[46.1 µM],12.7*,0.1%[46.1 µM],30.2,i
Cc1ccc(NC(=O)c2snc3ccc(Cl)cc23)cc1C,-10.0%,6.3%,37.7*,11.7%,32.2*,-1.0%
Cc1ccc(OCCn2cc(/C=C(\C#N)C(=O)NCC3CCCO3)c3ccccc32)cc1C (centres undefined),-20.7%,-21.9%,10.4,?,11.3,-27.7%
c1ccc([C@@H]2CO2)cc1,-12.7%,/,/,/,/,-13.2%
CN(C(=O)COC(=O)Cc1ccc(Cl)cc1)C1CCCCC1,-12.1%,3.6%,/,-15.7%,/,i
Cc1ccc(C)c(NC(=O)N2CCC(N3CCN(Cc4ccc(F)cc4)C(=O)C3=O)CC2)c1,-0.8%,8.1%[46.1 µM],/,/,/,-12.1%
O=C(CCCOc1ccccc1)Nc1ccc2c(c1)OCCO2,/,1.3%,47.6*,36.9%,65.3,/
C[C@@H]1CN([C@@H](C)CO)C(=O)CCCn2nncc2CO[C@H]1CN(C)Cc1ccc(Oc2ccccc2)cc1,-14.7%,/,/,/,/,-27.2%
CSc1ccc(-c2ccco2)nn1,3.8%,-1.9%,24.8*,23.1%,127.3*,-9.3%
N#Cc1c(N2CCN(c3ccc([N+](=O)[O-])cc3)CC2)[n+](=O)c2ccc(Cl)cc2n1[O-],-20.6%,10µM*,/,?,/,-15.5%
CCN(CC)S(=O)(=O)c1cccc(C(=O)N[C@H](C(=O)OCC(=O)Nc2ccccc2)C(C)C)c1,-1.9%,-2.2%,14.7*,-4.3%,15.9,-16.9%
COC(=O)c1cccc(COC(=O)c2ccc(N(C)C)cc2)c1,/,3.5%,-3.2,-8.6%,18.6,/
CN(CC(=O)Nc1ccccc1Cl)C(=O)c1cccc(S(=O)(=O)N2CCN(c3ccc(F)cc3)CC2)c1,/,/,58.2*,/,139.4*,/
CN(C)/C=C(\C#N)C(=O)Nc1ccc(F)cc1,-14.3%,-1.2%,15.7*,?,50.3*,/
O=c1c2c3c(sc2ncn1/N=C/c1ccccc1)CCCC3,-14.2%,-7.4%,19.1*,?,63.7*,/
COc1ccc(C(=O)N/C(=C\c2cccs2)c2nc3ccccc3[nH]2)cc1OC,/,4.0%,21.5*,-5.8%,98.4*,/
COC[C@@H]1CCCN1[C@@H]1C[S+](=O)([O-])N[C@@H]1COCc1ccccc1,/,-1.9%[46.1 µM],/,/,/,/
Cc1oc(-c2ccccc2NC(=O)C2CCCO2)nc1CNC(=O)c1cc(F)c(F)cc1F (centres undefined),-4.4%,/,/,/,/,-12.8%
Cc1nnc(NC(=O)CSc2nc3ccccc3[nH]2)s1,2.1%,6.5%[46.1 µM],16.0*,18.8%[46.1 µM],9.2,i
O=C(NC(C(=O)c1ccccc1)N1CCCCCC1)c1ccco1 (centres undefined),-7.1%,11.5%,-3.5,?,-8.6,-13.7%
Cc1nn(-c2ccc(N3CCCC3)nn2)c(C)c1CCC(=O)Nc1ccc(F)cc1F,-16.9%,4.6%[46.1 µM],/,/,/,-12.3%
CCOc1ccc(/C(O)=C2/C(=O)C(=O)N(CCOCCO)C2c2ccccc2)cc1 (centres undefined),7.6%,10.5%,18.1*,-4.5%,21.2,-1.6%
COc1cccc(CN(C(=O)c2cc3ccccc3oc2=O)C2CCS(=O)(=O)C2)c1 (centres undefined),-17.0%,0.7%[46.1 µM],42.4*,?,79.2*,-4.4%
SMILES,Vaccinia Venus,Lassa entry inh,Cycloheximide cs,Marburg entry inh,Shiga inhibitor,VACV mCherry inh
COC(=O)c1ccccc1S(=O)(=O)N(Cc1cc2ccc(OC)cc2[nH]c1=O)CC1CCCO1 (centres undefined),-14.1%,-12.1%,-4.3,-15.2%,-20.7,-7.5%
Cc1cccc2sc(NNC(=O)c3cc(=O)c4ccccc4o3)nc12,-17.5%,/,12.5*,/,30.8*,i
Cc1ccc(CNC(=S)NC2CCCCC2)cc1,/,/,-1.3,/,-2.9,/
C=CCn1c(SCC(=O)NC2(C#N)CCCCC2)nnc1-c1ccncc1,-1.0%,-4.6%,/,0.5%[46.1 µM],/,i
C/C(=N\NC(=O)c1cccc(F)c1)c1cccc(NC(=O)c2ccc(F)cc2)c1,-15.8%,-22.7%,34.9*,?,26.4*,-7.6%
CSc1cccc(NC(=O)CN(C)S(=O)(=O)c2ccc(F)cc2)c1,-20.5%,-0.3%,-2.5,?,4.2,-18.9%
O=C(CNC(=O)c1ccco1)NC1CCCCCC1,-12.6%,?,/,?,/,-19.2%
CCN1C(=NCc2ccc3c(c2)OCO3)NC(c2ccccc2)C(C(=O)OC)=C1C (centres undefined),/,/,/,-18.1%[14.2 µM],/,/
O=C(Nc1ccccc1Cl)c1cccc(NC(=O)c2cccs2)c1,-26.7%,-6.8%,15.2,-17.9%,14.7,-14.1%
CN(Cc1ccccc1)C(=O)Cn1ncc2c3ccccc3n(Cc3cccc(Cl)c3)c2c1=O,-14.5%,12.9%[46.1 µM],/,-3.9%[46.1 µM],/,-4.8%
CC1CCCCN1CCCNC(=O)C1CCCN(c2ncnc3c2nc2n3CCCCC2)C1 (centres undefined),-23.8%,5.2%[46.1 µM],-1.3,?,-11.3,-9.2%
COc1ccccc1NC(=O)Nc1ccc(C(=O)N2CCCCC2)cc1,/,/,27.2*,/,79.6*,/
Cc1ccc(OCc2cc(C(=O)N3CCC(c4ccccc4Cl)C3)no2)cc1C (centres undefined),/,/,62.6*,/,72.8*,/
Cc1cccc(NC(=O)c2ccc(-n3cccn3)c([N+](=O)[O-])c2)c1,-10.8%,19.0%,31.6*,16.5%,49.2,-15.0%[1.46 µM]
CC(C)(C)NC(=O)C[C@H]1C[C@H](C(=O)N2CCOCC2)[C@@]2(CCC3CCCC3)c3[nH]c4cc(-c5ccco5)ccc4c3CCN2C1=O,10µM*,/,/,/,/,?
CCSc1nc(O)cc(=O)n1CC,-8.6%,21.0%[46.1 µM],-3.8,-8.5%[46.1 µM],14.5,-20.3%
Cc1ccc(NC(=O)c2nc(S(=O)(=O)Cc3ccc(F)cc3)ncc2Cl)cc1C,?,?,/,?,/,-27.0%
O=C(Nc1ccc(Cl)cc1Cl)c1ccc(Br)o1,-6.5%,2.2%,43.9*,?,78.1*,-14.9%
O=C(c1cc2ccccc2oc1=O)N(Cc1cccc(Br)c1)C1CCS(=O)(=O)C1 (centres undefined),10.7%,1.4%[46.1 µM],15.4*,-21.9%[46.1 µM],30.8,-9.1%
COc1ccc(NC(=O)CCS(=O)(=O)c2ccccc2Cl)cc1S(=O)(=O)Nc1ccc(Cl)cc1,/,/,4.6,/,-8.8,/
CC(=O)c1sc(NC(=O)c2cccnc2Cl)nc1C,/,/,13.0,/,-4.2,/
Cc1cccc(-n2cnc3sc(C)c(C)c3c2=O)c1,-6.2%,14.2%,4.7,-5.0%,19.9,-18.0%
O=C(Nc1cccc(Cl)c1N1CCCC1)c1ccc([N+](=O)[O-])o1,-10.6%,-13.1%,-0.5,-23.8%,0.9,-11.0%

# Assay outcomes deposited in PubChem by National Center for Advancing Translational Sciences (NCATS).
